# Reference: PubChem BioAssay (NCI)
# About 83,000 compounds went through this panel and 20% of them were active in at least one assay; those are over-represented in the sample as a whole.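 Percent growth is the endpoint: 0 to 100 indicates growth inhibition (40 means 60% inhibition), 0 means no net growth, and negative values indicate cell death.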 A number with no mark means an inactive call. Active and inactive are the calls of the source. The calls were made as follows: active = growth percent below 10; inactive = the rest.
# What was measured:
# Assay in all cases: NCI-60 one-dose screen, 48 h (100 = growth as untreated, 0 = no growth, -100 = all killed)
# Settings in all cases: 10 µM unless noted
# RPMI-8226 leukemia = test system: RPMI-8226 leukemia
# OVCAR-8 ovarian = test system: OVCAR-8 ovarian
# OVCAR-5 ovarian = test system: OVCAR-5 ovarian
# OVCAR-4 ovarian = test system: OVCAR-4 ovarian
# SK-OV-3 ovarian = test system: SK-OV-3 ovarian
# IGROV1 ovarian = test system: IGROV1 ovarian
# OVCAR-3 ovarian = test system: OVCAR-3 ovarian
# HS 578T breast = test system: HS 578T breast
# NCI/ADR-RES ovarian = test system: NCI/ADR-RES ovarian
# T-47D breast = test system: T-47D breast
Compound,growth (RPMI-8226 leukemia),growth (OVCAR-8 ovarian),growth (OVCAR-5 ovarian),growth (OVCAR-4 ovarian),growth (SK-OV-3 ovarian),growth (IGROV1 ovarian),growth (OVCAR-3 ovarian),growth (HS 578T breast),growth (NCI/ADR-RES ovarian),growth (T-47D breast)
C[n+]1c2ccccc2c(Nc2ccc(N3CCCCC3)cc2)c2[nH]c3ccccc3c21,-72.4% (active),-87.4% (active),-86.2% (active),-35.3% (active),-75.8% (active),-97% (active),-95.7% (active),-69.5% (active),-61.8% (active),-55.7% (active)
Clc1ccc(CCC(Cn2ccnc2)Sc2c(Cl)cccc2Cl)cc1 (stereo not given),25.2%,63.8%,68%,60.4%,91.1%,59%,59.4%,90.8%,28.2%,39.5%
CCCCCCOc1ccc(/C=N/NC(N)=S)cc1,7.2% (active),70.6%,84.5%,26.5%,90.6%,13.9%,28.5%,61.8%,58.5%,24%
COC(=O)C[C@@H]1CC=CC(=O)/C1=C(O)/C=C/c1ccccc1,31.3%,10.6%,-83.8% (active),-10.7% (active),32.6%,-72.9% (active),-92.5% (active),12.5%,17.6%,-6.15% (active)
COc1ccc(-c2cc(Cc3cccs3)c(=O)n(Cn3ccc4ccccc43)n2)cc1,88%,99.2%,99.9%,111%,106%,124%,111%,112%,107%,109%
O=C(NN(C(=O)c1ccccc1)c1cccs1)c1ccccc1,94.4%,120%,105%,106%,102%,102%,115%,104%,103%,94.9%
O=C(Nc1cccc(C(F)(F)F)c1)Nc1ccc(OCc2nnc(-c3ccc(Cl)cc3)o2)c(F)c1,41.3%,58.2%,75.9%,75%,79.5%,90%,85.8%,91.7%,73.1%,61.6%
COc1ccc(-c2csc(NC(=O)c3cc(OC)c(OC)c(OC)c3)n2)cc1,92.7%,97.2%,103%,96.8%,101%,100%,105%,96.4%,115%,94.8%
CN1CCN(CC(=O)Nc2nc3c(s2)Nc2cc(Cl)c(Cl)cc2NC3=O)CC1,108%,99.3%,113%,116%,99%,110%,115%,107%,109%,98.1%
Cc1nn(-c2ccccc2)c2c1oc(=O)c1cc(Cl)ccc12,101%,101%,111%,113%,106%,86.5%,85.8%,175%,108%,105%
Cc1nc2cc(NC(=O)CN3CCN(CCN4C(=O)c5cccc6cccc(c56)C4=O)CC3)ccc2s1,28.9%,30.2%,72%,61.4%,66.3%,44%,74.3%,69.5%,45.9%,50.7%
COc1ccc2[nH]cc(/C=C3/C(=O)Nc4ccc(F)cc43)c2c1,62.4%,84.1%,88.5%,75.6%,104%,98.2%,108%,72.6%,84.9%,92.2%
O=C(Nc1ccncc1)C(=O)c1cn(S(=O)(=O)c2cccc(F)c2)c2ccccc12,30.1%,45%,73.9%,67.2%,93.8%,40.6%,23.5%,55.8%,-11.2% (active),31.6%
Cc1ccc2c(c1)O/C(=C\c1ccc([N+](=O)[O-])o1)C2=O,-34.4% (active),-4.7% (active),71.6%,5.62% (active),91.1%,-17.3% (active),-15% (active),106%,78.5%,41.4%
CC1(C)OC(=O)C(=Cc2ccccc2Br)C(=O)O1,95.5%,99.4%,96.6%,102%,111%,102%,106%,101%,106%,102%
